In the supplement of paper PMC7724964:

What was measured:
Test in all cases: phage ELISA signal ratio (GST-PRM binding over GST background); higher = stronger binding of peptide-phage to the PRM
[1] = biological target: DEPDC6 20-129 DEP (domain begin residue: 20, domain end residue: 129)
Description: (§1)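 Phage-displayed random hexadecapeptides (Cys-free, flanked by invariant Gly linkers, fused to the M13 P8 major coat protein) were selected over 5 rounds against GST-fused human PRM domains. Individual clones from rounds 4-5 were tested by phage ELISA, and positive clones binding the target but not GST were sequenced. Values are the ELISA signal ratio of target over background (GST); the background signal is given separately.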

[2] = biological target: T1, CLTC 1-363 Clathrin_propel+Clathrin-link (domain begin residue: 1, domain end residue: 363), Q00610
T1 chain: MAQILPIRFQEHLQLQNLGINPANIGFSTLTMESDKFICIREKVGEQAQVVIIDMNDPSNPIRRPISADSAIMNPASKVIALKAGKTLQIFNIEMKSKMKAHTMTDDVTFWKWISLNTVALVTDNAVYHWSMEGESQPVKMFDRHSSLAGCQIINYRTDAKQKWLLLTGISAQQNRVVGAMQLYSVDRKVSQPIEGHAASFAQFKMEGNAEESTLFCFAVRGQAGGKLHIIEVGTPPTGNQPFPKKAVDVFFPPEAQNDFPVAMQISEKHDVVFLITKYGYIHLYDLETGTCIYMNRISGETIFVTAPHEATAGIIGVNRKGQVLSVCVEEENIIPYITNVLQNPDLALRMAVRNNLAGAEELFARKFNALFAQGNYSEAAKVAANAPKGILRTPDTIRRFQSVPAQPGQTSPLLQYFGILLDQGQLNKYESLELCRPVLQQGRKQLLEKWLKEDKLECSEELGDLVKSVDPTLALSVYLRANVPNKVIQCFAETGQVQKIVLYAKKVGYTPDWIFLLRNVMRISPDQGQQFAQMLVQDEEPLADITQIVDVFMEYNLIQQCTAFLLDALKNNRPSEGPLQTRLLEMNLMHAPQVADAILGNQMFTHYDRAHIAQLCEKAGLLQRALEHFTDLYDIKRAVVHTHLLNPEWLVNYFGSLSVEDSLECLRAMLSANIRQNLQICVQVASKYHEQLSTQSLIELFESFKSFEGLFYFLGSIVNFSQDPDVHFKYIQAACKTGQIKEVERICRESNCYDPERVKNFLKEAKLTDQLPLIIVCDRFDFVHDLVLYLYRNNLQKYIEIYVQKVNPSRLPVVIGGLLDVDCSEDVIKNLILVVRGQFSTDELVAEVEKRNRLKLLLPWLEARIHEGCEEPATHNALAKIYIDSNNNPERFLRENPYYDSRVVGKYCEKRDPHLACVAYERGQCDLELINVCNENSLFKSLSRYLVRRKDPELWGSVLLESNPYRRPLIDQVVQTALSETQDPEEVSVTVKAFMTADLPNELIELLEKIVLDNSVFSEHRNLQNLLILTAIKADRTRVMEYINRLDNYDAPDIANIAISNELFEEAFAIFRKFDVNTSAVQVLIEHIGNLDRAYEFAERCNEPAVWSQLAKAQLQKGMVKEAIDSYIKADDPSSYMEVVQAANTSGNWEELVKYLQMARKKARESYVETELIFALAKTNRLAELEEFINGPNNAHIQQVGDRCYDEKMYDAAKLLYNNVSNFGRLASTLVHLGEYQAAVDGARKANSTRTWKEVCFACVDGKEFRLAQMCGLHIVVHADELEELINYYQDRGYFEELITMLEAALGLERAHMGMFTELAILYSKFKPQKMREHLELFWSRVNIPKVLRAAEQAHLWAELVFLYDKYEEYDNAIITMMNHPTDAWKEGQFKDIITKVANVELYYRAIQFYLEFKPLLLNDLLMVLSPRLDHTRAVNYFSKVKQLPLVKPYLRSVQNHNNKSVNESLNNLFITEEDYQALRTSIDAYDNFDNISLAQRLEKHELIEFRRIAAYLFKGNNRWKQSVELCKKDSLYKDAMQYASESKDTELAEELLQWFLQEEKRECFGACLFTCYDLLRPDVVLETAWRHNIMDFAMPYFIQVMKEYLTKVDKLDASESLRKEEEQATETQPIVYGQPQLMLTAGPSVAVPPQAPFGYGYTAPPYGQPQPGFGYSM
Description: as §1

[3] = biological target: CBX3 109-173 Chromo_shadow (domain begin residue: 109, domain end residue: 173), Q13185
Description: as §1

[4] = biological target: DCTN1 26-97 CAP_GLY (domain begin residue: 26, domain end residue: 97), Q14203
Description: as §1

[5] = biological target: CKS1B 1-79 CKS (domain begin residue: 1, domain end residue: 79), P61024
Description: as §1

[6] = biological target: T2, CD2BP2 256-341 GYF (domain begin residue: 256, domain end residue: 341), O95400
T2 chain: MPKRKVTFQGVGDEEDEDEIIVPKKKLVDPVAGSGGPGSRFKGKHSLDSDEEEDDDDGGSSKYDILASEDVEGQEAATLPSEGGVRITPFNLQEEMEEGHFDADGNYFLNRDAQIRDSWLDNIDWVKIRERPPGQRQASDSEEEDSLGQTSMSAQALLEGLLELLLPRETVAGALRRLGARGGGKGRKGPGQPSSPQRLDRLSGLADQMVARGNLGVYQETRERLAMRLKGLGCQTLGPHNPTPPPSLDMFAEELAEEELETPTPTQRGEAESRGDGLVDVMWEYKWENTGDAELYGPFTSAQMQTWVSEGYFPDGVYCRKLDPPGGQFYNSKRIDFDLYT
Description: as §1

[7] = biological target: T3, CTDSP2 90-271 NIF (domain begin residue: 90, domain end residue: 271), O14595
T3 chain: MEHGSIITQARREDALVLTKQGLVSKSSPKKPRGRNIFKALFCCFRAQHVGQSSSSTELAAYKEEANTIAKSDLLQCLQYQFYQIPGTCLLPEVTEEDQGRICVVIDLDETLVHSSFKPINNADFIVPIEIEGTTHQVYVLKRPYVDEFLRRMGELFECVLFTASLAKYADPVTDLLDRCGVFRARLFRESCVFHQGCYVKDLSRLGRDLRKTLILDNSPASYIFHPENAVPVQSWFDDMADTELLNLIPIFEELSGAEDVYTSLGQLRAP
Description: as §1

[8] = biological target: T4, GIGYF2 507-602 GYF (domain begin residue: 507, domain end residue: 602), Q6Y7W6
T4 chain: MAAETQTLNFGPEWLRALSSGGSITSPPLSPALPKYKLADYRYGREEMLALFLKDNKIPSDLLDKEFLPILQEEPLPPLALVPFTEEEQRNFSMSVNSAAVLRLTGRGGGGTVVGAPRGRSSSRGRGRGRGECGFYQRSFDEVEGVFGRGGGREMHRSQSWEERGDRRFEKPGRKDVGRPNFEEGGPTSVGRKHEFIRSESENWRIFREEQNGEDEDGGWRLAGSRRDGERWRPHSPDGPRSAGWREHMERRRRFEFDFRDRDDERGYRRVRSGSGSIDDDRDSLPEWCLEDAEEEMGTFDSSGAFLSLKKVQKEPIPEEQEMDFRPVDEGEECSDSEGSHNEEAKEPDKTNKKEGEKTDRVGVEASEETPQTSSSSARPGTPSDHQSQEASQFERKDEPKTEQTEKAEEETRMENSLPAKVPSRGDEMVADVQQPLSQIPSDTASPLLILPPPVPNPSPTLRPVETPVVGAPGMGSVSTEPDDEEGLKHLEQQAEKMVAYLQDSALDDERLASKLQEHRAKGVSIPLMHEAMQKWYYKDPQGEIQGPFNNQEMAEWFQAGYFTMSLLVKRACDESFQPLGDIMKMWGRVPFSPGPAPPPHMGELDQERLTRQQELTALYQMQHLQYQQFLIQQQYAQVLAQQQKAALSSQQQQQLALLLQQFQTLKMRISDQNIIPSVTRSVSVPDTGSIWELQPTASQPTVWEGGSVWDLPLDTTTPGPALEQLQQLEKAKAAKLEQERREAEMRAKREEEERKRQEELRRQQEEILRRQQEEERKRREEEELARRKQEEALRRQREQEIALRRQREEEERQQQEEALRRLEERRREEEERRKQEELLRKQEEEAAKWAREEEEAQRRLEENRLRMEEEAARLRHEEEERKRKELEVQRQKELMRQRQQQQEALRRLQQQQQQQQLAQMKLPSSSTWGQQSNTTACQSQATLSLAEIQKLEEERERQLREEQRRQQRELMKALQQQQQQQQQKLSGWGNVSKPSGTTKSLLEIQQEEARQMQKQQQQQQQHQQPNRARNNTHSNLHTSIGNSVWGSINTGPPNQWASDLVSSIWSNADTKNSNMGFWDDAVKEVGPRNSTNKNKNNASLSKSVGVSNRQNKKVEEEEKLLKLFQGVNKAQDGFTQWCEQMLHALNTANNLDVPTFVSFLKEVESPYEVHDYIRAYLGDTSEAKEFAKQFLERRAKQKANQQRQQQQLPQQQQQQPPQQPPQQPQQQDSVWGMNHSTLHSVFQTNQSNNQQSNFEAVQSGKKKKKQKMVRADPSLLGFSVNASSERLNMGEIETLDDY
Description: as §1

[9] = biological target: DEPDC6 132-222 DEP (domain begin residue: 132, domain end residue: 222)
Description: as §1

[10] = biological target: DEPDC1B 7-110 DEP (domain begin residue: 7, domain end residue: 110), Q8WUY9
Description: as §1

CKS1B 1-79 CKS (domain begin residue: 1, domain end residue: 79), P61024, sequence (P61024 whole entry): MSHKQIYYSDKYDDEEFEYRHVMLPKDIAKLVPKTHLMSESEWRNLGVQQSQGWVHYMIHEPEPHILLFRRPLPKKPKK
DCTN1 26-97 CAP_GLY (domain begin residue: 26, domain end residue: 97), Q14203, sequence (Q14203 whole entry): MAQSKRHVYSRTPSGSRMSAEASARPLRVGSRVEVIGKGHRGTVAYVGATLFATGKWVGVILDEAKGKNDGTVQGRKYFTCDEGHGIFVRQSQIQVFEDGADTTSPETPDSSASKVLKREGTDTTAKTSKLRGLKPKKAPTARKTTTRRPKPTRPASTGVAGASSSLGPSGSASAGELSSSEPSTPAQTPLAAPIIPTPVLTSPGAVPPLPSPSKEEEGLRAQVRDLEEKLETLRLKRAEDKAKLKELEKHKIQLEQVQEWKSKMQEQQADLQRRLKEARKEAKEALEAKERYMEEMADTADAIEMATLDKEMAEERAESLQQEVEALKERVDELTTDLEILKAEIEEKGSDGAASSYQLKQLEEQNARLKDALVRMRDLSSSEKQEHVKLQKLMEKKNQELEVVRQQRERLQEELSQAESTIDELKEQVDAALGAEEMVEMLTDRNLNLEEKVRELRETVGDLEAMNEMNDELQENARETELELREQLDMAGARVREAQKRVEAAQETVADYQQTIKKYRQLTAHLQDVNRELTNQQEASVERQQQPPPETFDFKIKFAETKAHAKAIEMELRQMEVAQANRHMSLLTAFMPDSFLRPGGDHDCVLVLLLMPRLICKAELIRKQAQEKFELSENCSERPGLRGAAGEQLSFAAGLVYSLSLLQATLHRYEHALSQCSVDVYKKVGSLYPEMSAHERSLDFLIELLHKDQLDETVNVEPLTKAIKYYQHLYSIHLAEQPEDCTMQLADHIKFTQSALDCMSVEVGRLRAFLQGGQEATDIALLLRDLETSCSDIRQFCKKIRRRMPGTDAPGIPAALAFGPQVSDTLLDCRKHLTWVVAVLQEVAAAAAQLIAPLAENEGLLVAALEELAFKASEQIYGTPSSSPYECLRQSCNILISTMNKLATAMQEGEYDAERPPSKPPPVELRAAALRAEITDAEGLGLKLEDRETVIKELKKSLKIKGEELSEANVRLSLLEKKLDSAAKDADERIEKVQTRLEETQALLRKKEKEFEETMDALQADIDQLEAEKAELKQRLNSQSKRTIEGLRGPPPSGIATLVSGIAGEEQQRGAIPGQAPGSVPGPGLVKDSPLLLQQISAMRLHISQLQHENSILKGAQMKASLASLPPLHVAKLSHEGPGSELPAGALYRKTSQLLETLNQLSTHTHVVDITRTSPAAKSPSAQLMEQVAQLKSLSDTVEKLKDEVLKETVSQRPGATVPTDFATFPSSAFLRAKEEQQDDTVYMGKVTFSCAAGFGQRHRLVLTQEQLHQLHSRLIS
CBX3 109-173 Chromo_shadow (domain begin residue: 109, domain end residue: 173), Q13185, sequence (Q13185 whole entry): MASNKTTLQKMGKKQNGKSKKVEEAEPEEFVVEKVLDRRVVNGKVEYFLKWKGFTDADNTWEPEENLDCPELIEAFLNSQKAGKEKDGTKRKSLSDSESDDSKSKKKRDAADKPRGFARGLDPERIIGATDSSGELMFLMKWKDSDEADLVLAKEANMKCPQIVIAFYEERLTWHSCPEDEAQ
DEPDC1B 7-110 DEP (domain begin residue: 7, domain end residue: 110), Q8WUY9, sequence (Q8WUY9 whole entry): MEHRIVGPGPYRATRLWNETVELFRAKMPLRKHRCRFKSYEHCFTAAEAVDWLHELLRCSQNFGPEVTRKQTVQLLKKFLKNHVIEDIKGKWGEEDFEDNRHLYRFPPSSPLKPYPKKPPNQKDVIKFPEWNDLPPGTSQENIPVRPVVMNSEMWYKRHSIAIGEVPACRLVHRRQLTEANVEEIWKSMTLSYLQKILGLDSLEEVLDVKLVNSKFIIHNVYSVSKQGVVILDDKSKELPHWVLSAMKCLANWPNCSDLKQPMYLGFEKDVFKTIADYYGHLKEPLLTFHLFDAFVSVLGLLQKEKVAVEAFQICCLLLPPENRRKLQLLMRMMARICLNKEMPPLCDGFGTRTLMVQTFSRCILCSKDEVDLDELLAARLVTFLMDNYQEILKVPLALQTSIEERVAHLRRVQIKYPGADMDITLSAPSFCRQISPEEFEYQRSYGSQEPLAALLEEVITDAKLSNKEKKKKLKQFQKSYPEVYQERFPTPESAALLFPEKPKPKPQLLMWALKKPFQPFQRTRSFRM

Binder: THSEQWFETLMWNFHN
- phage ELISA signal ratio [1]: 3.26

Binder: WPNLEWMWDDEDMQFH
- phage ELISA signal ratio [2]: 15.5

Binder: GETHLMFSNMMEFYKY
- phage ELISA signal ratio [1]: 19.9

Binder: QFDLWMRNVMLDFWAD
- phage ELISA signal ratio [1]: 11.2

Binder: HDVWASSWNWDDFRLN
- phage ELISA signal ratio [3]: 12.7

Binder: MSDPPTLEHWEYMSWE
- phage ELISA signal ratio [4]: 12

Binder: MTWTATWYASDPYMEV
- phage ELISA signal ratio [5]: 28.8

Binder: QQWDPSWYYPQELVKM
- phage ELISA signal ratio [5]: 20.5

Binder: WLDYNDWLEMDHWEYV
- phage ELISA signal ratio [2]: 23.8

Binder: EVFDLISWDDGMWHSV
- phage ELISA signal ratio [2]: 28.8

Binder: PPPGYSKWTWSVQERV
- phage ELISA signal ratio [6]: 14.2

Binder: NSMSYMDIVWHSFDTI
- phage ELISA signal ratio [5]: 19.2

Binder: YPYPPGWDSNYAQRVE
- phage ELISA signal ratio [6]: 19.2

Binder: QEFMSISYPPGMPQDP
- phage ELISA signal ratio [6]: 14.4

Binder: DWAQVLWQDAHDWPVY
- phage ELISA signal ratio [2]: 23.9

Binder: EVPLWFYNIISEFHET
- phage ELISA signal ratio [1]: 13.8

Binder: EQVSFMHEWHQRFWQT
- phage ELISA signal ratio [7]: 9.81

Binder: EPPGWEVRQPGMVQVQ
- phage ELISA signal ratio [6]: 16.9
- phage ELISA signal ratio [8]: 17.5

Binder: IWWEQLHQDDWQAIWA
- phage ELISA signal ratio [9]: 15.1

Binder: EDPTLKVGHPPGWSFK
- phage ELISA signal ratio [6]: 17.6

Binder: MEEPPGYRLNMYAMSY
- phage ELISA signal ratio [6]: 17.5

Binder: YTLTIDELEHWLSAGG
- phage ELISA signal ratio [2]: 31.7

Binder: LAGFHPWFSEMLAEYH
- phage ELISA signal ratio [1]: 8.33

Binder: HGMDYLNREFPWDWWT
- phage ELISA signal ratio [4]: 16.6

Binder: MEWTWEQWDLGADYVK
- phage ELISA signal ratio [4]: 21.2

Binder: EMLAGNEFRAMMDEYY
- phage ELISA signal ratio [1]: 7.5

Binder: IDYESIFYEGMHWHTL
- phage ELISA signal ratio [5]: 22.1

Binder: DLPYEWSHFWDSIEHH
- phage ELISA signal ratio [10]: 4.2
